{"source": "ChEMBL document CHEMBL4303097", "about": "(2020)", "note": "The full ranking holds about 1,500 compounds; the median of “Inhibition index” is about 0.17, and the highest 2% start at about 1.3. Many of the other results were omitted from the sample, so the highest values are more common in it than they were.", "data": [{"tested_on": "SARS-CoV-2", "assay": "Inhibition of cell viability relative to arbidol control (inhibition index > 1 indicates higher activity) measured by fluorescence (OD590nm) in Vero E6 cells infected with SARS-CoV-2 (strain BavPat1) at MOI 0.002 after 72hrs", "assay_type": "functional, Chlorocebus sabaeus, Vero C1008", "values": [{"smiles": "COc1ccc(CC2c3cc(OC)c(OC)cc3CC[N+]2(C)CCC(=O)OCCCCCOC(=O)CC[N+]2(C)CCc3cc(OC)c(OC)cc3C2Cc2ccc(OC)c(OC)c2)cc1OC.O=S(=O)([O-])c1ccccc1.O=S(=O)([O-])c1ccccc1", "note": "(stereo not drawn) [ATRACURIUM BESYLATE]", "Inhibition index": 0.8693}, {"smiles": "C[C@H](O)[C@H](O)[C@H]1CNc2[nH]c(N)nc(=O)c2N1.Cl.Cl", "note": "[SAPROPTERIN DIHYDROCHLORIDE]", "Inhibition index": 0.4022}, {"smiles": "C[C@]12CC[C@H]3[C@@H](CCC4=CC(=O)CC[C@@]43C)[C@@H]1CC[C@@H]2C(=O)CO", "note": "[DESOXYCORTICOSTERONE]", "Inhibition index": 0.868}, {"smiles": "C[C@]12CC[C@@H]3c4ccc(O)cc4C[C@@H](CCCCCCCCC[S+]([O-])CCCC(F)(F)C(F)(F)F)[C@H]3[C@@H]1CC[C@@H]2O", "note": "(stereo partly drawn) [FULVESTRANT]", "Inhibition index": 0.187}, {"smiles": "COc1ccc(C[C@@H]2c3cc(OC)c(OC)cc3CC[N@+]2(C)CCC(=O)OCCCCCOC(=O)CC[N@@+]2(C)CCc3cc(OC)c(OC)cc3[C@H]2Cc2ccc(OC)c(OC)c2)cc1OC.O=S(=O)([O-])c1ccccc1.O=S(=O)([O-])c1ccccc1", "note": "[CISATRACURIUM BESYLATE]", "Inhibition index": 1.338}, {"smiles": "CC[C@@H]([C@H](C)O)n1ncn(-c2ccc(N3CCN(c4ccc(OC[C@@H]5CO[C@@](Cn6cncn6)(c6ccc(F)cc6F)C5)cc4)CC3)cc2)c1=O.O", "Inhibition index": 0.639}, {"smiles": "CC1(C)O[C@@H]2C[C@H]3[C@@H]4C[C@H](F)C5=CC(=O)C=C[C@]5(C)[C@H]4[C@@H](O)C[C@]3(C)[C@]2(C(=O)CO)O1", "note": "[FLUNISOLIDE]", "Inhibition index": 0.0848}, {"smiles": "C=C[C@H]1CN2CC[C@H]1C[C@H]2[C@H](OC(=O)OCC)c1ccnc2ccc(OC)cc12", "note": "[QUININE ETHYLCARBONATE]", "Inhibition index": 0.6435}, {"smiles": "CNC1(C)C2CCC(C2)C1(C)C.Cl", "note": "(stereo not drawn) [MECAMYLAMINE HYDROCHLORIDE]", "Inhibition index": 0.674}, {"smiles": "CCN(CC)CC(=O)Nc1c(C)cccc1C.Cl", "Inhibition index": -0.01364}, {"smiles": "Cl.Cl.NCCc1cc[nH]n1", "Inhibition index": 0.03591}, {"smiles": "CC(C)NCC(O)c1ccc2ccccc2c1.Cl", "note": "(stereo not drawn)", "Inhibition index": 0.8858}, {"smiles": "Cl.N=C(N)NC(=N)NCCc1ccccc1", "note": "[PHENFORMIN HYDROCHLORIDE]", "Inhibition index": -0.07157}, {"smiles": "Cc1ccc(C(=O)C(C)CN2CCCCC2)cc1.Cl", "note": "(stereo not drawn) [TOLPERISONE HYDROCHLORIDE]", "Inhibition index": 1.172}, {"smiles": "CC(=O)OCC(=O)[C@@]1(O)CC[C@H]2[C@@H]3CCC4=CC(=O)CC[C@]4(C)[C@H]3[C@@H](O)C[C@@]21C", "note": "[HYDROCORTISONE ACETATE]", "Inhibition index": 0.145}, {"smiles": "CNCC(O)c1ccc(O)c(O)c1.Cl", "note": "(stereo not drawn) [RACEPINEPHRINE HYDROCHLORIDE]", "Inhibition index": 0.3358}, {"smiles": "Cl.N[C@@H]1CCCCN(c2c(F)cc3c(=O)c(C(=O)O)cn(C4CC4)c3c2Cl)C1", "note": "[BESIFLOXACIN HYDROCHLORIDE]", "Inhibition index": 0.08463}, {"smiles": "CC1=C(/C=C/C(C)=C/C=C/C(C)=C/C(=O)O)C(C)(C)CCC1", "note": "[TRETINOIN]", "Inhibition index": 0.999}, {"smiles": "COc1cc(NC(C)CCCN)c2ncccc2c1.O=P(O)(O)O.O=P(O)(O)O", "note": "(stereo not drawn) [PRIMAQUINE PHOSPHATE]", "Inhibition index": 0.6817}, {"smiles": "CN(C)CCC(c1ccc(Br)cc1)c1ccccn1.O=C(O)/C=C\\C(=O)O", "note": "(stereo not drawn) [BROMPHENIRAMINE MALEATE]", "Inhibition index": 0.3833}, {"smiles": "C[C@]12CCC(=O)C=C1CC[C@@H]1[C@@H]2C(=O)C[C@]2(C)C(=O)CC[C@@H]12", "note": "[ADRENOTERONE]", "Inhibition index": 0.3653}, {"smiles": "CCN(CC)CCCC(C)Nc1c2ccc(Cl)cc2nc2ccc(OC)cc12.Cl.Cl.O.O", "note": "(stereo not drawn) [QUINACRINE HYDROCHLORIDE]", "Inhibition index": -0.1724}, {"smiles": "CC(=O)O.O=C(NCC1CCCCN1)c1cc(OCC(F)(F)F)ccc1OCC(F)(F)F", "note": "(stereo not drawn) [FLECAINIDE ACETATE]", "Inhibition index": 0.049}, {"smiles": "CC(C)(C(=O)O)c1ccc(C(O)CCCN2CCC(C(O)(c3ccccc3)c3ccccc3)CC2)cc1.Cl", "note": "(stereo not drawn) [FEXOFENADINE HYDROCHLORIDE]", "Inhibition index": 0.6767}, {"smiles": "CCOC(=O)C1=C[C@@H](OC(CC)CC)[C@H](NC(C)=O)[C@@H](N)C1.O=P(O)(O)O", "note": "[OSELTAMIVIR PHOSPHATE]", "Inhibition index": -0.01747}, {"smiles": "O=C1CN(/N=C/c2ccc(-c3ccc([N+](=O)[O-])cc3)o2)C(=O)[N-]1.[Na+]", "note": "[DANTROLENE SODIUM]", "Inhibition index": 0.3986}, {"smiles": "COc1cccc2c1C(=O)c1c(O)c3c(c(O)c1C2=O)C[C@@](O)(C(=O)CO)C[C@@H]3O[C@H]1C[C@H](N)[C@H](O)[C@H](C)O1.Cl", "note": "[DOXORUBICIN HYDROCHLORIDE]", "Inhibition index": -0.06911}, {"smiles": "CC1=C(C(=O)O)N2C(=O)[C@@H](NC(=O)[C@H](N)c3ccc(O)cc3)[C@H]2SC1", "note": "[CEFADROXIL]", "Inhibition index": 0.02715}, {"smiles": "CC1=C(/C=C/C(C)=C/C=C/C(C)=C\\C(=O)O)C(C)(C)CCC1", "note": "[ISOTRETINOIN]", "Inhibition index": 1.484}, {"smiles": "CC[C@H]1OC(=O)[C@H](C)[C@@H](O[C@H]2C[C@@](C)(OC)[C@@H](O)[C@H](C)O2)[C@H](C)[C@@H](O[C@@H]2O[C@H](C)C[C@H](N(C)C)[C@H]2O)[C@](C)(OC)C[C@@H](C)C(=O)[C@H](C)[C@@H](O)[C@]1(C)O", "note": "[CLARITHROMYCIN]", "Inhibition index": 0.8598}, {"smiles": "COC(c1ccccc1)(c1ccccc1)C(Oc1nc(C)cc(C)n1)C(=O)O", "note": "(stereo not drawn)", "Inhibition index": 1.459}, {"smiles": "CCOC(=O)O[C@]1(C(=O)COC(=O)CC)CC[C@H]2[C@@H]3CCC4=CC(=O)C=C[C@]4(C)[C@H]3[C@@H](O)C[C@@]21C", "note": "[PREDNICARBATE]", "Inhibition index": 1.368}, {"smiles": "CCC(=O)O[C@]1(C(=O)SCF)[C@H](C)C[C@H]2[C@@H]3C[C@H](F)C4=CC(=O)C=C[C@]4(C)[C@@]3(F)[C@@H](O)C[C@@]21C", "note": "[FLUTICASONE PROPIONATE]", "Inhibition index": 0.5757}, {"smiles": "CC1(C)S[C@@H]2[C@H](NC(=O)C(C(=O)O)c3ccsc3)C(=O)N2[C@H]1C(=O)[O-].[Na+]", "note": "(stereo partly drawn)", "Inhibition index": 0.09416}, {"smiles": "CC(C)NNC(=O)c1ccncc1.O=P(O)(O)O", "note": "[IPRONIAZID PHOSPHATE]", "Inhibition index": 0.02671}, {"smiles": "CC/C(=C(\\c1ccccc1)c1ccc(OCCN(C)C)cc1)c1ccccc1.O=C(O)CC(O)(CC(=O)O)C(=O)O", "note": "[TAMOXIFEN CITRATE]", "Inhibition index": -0.1208}, {"smiles": "Cl.Nc1c2c(nc3ccccc13)CCCC2", "note": "[TACRINE HYDROCHLORIDE]", "Inhibition index": 1.442}, {"smiles": "CN(C)CCOC(=O)C(c1ccccc1)C1(O)CCCC1.Cl", "note": "(stereo not drawn) [CYCLOPENTOLATE HYDROCHLORIDE]", "Inhibition index": 1.136}, {"smiles": "N[C@H]1CONC1=O", "note": "[LEVCYCLOSERINE]", "Inhibition index": 1.42}, {"smiles": "CN1CCN(CCCN2c3ccccc3Sc3ccc(C(F)(F)F)cc32)CC1.Cl.Cl", "note": "[TRIFLUOPERAZINE HYDROCHLORIDE]", "Inhibition index": -0.1697}, {"smiles": "CC[C@H](C)C(=O)O[C@H]1C[C@H](O)C=C2C=C[C@H](C)[C@H](CC[C@@H](O)C[C@@H](O)CC(=O)O)[C@H]21", "note": "[PRAVASTATIN]", "Inhibition index": 0.3233}, {"smiles": "Brc1c(NC2=NCCN2)ccc2nccnc12.O=C(O)C(O)C(O)C(=O)O", "Inhibition index": 0.355}, {"smiles": "C#C[C@]1(O)CC[C@H]2[C@@H]3[C@H](C)CC4=C(CCC(=O)C4)[C@H]3CC[C@@]21C", "note": "[TIBOLONE]", "Inhibition index": 0.3794}]}]}
